Results taken from article PMC7862700, “An all-to-all approach to the identification of sequence-specific readers for epigenetic DNA modifications on cytosine”.

Columns and labels:
Assay in all cases: DAPPL (digital affinity profiling via proximity ligation, sequencing); 10 mM Tris-HCl pH 7.5, 50 mM NaCl, 1 mM DTT, 4% glycerol, room temperature, 30 min; GST-TFs on glutathione beads, 16-mer random dsDNA library, 0.1% formaldehyde crosslink after washing; high values mean tight binding
Conditions in all cases: protein: recombinant; tags: N-terminal GST; dsDNA, one strand shown
ERF = target: T1, ERF (Homo sapiens, UniProt P50548 1-548)
T1 sequence: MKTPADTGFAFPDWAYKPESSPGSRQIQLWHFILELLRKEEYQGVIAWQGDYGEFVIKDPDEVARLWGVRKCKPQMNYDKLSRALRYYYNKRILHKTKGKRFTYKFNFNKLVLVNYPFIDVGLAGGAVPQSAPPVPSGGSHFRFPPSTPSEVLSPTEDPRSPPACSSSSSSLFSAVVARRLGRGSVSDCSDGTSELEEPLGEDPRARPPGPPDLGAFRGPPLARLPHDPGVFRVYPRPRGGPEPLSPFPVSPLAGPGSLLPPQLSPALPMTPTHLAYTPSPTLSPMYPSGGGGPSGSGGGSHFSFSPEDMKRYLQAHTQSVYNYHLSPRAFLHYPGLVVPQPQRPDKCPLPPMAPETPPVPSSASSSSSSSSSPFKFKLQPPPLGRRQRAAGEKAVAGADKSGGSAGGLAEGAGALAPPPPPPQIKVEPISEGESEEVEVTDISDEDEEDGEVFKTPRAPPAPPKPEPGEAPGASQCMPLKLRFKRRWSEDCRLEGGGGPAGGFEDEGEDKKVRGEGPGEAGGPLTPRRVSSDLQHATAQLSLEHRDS
Method in brief: (§1)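 Binding signal is given per hexamer as its read frequency for a factor divided by its frequency in the tag-only sample. GST-fused human transcription factors were expressed in yeast, captured on glutathione beads, barcoded with DNA and pooled with that sample, then incubated with 200 nmole of a 16-mer random double-stranded DNA library in Tris/NaCl/DTT/glycerol buffer for 30 min at room temperature. The pools were then washed, crosslinked, proximity-ligated, amplified by PCR and sequenced on an Illumina NextSeq500.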

ETV3L = target: T2, ETV3L (Homo sapiens, UniProt Q6ZN32 1-361)
T2 sequence: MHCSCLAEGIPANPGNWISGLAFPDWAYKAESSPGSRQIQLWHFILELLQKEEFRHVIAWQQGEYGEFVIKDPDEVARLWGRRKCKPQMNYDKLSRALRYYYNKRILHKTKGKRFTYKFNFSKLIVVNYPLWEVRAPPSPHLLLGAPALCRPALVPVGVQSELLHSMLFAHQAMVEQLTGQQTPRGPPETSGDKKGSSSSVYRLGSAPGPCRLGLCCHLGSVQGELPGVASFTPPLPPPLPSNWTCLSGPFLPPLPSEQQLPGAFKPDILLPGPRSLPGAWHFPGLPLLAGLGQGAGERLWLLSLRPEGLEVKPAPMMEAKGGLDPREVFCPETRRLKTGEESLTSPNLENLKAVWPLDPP
Method in brief: as §1

ETS2 = target: T3, ETS2 (Homo sapiens, UniProt P15036 1-469)
T3 sequence: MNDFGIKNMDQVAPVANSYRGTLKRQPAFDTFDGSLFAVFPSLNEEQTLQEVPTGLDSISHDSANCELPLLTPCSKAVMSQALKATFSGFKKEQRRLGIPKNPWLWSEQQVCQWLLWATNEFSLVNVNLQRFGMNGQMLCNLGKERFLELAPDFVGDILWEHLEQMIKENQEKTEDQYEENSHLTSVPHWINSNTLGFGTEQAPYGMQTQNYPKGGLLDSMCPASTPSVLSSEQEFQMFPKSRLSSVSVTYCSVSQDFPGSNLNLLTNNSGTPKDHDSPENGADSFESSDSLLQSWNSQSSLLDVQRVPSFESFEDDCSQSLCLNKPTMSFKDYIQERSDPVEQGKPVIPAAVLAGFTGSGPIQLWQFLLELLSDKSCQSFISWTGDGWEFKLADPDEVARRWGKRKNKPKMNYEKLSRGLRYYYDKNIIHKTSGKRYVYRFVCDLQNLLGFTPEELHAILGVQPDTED
Method in brief: as §1

SPDEF = target: T4, SPDEF (Homo sapiens, UniProt O95238 1-335)
T4 sequence: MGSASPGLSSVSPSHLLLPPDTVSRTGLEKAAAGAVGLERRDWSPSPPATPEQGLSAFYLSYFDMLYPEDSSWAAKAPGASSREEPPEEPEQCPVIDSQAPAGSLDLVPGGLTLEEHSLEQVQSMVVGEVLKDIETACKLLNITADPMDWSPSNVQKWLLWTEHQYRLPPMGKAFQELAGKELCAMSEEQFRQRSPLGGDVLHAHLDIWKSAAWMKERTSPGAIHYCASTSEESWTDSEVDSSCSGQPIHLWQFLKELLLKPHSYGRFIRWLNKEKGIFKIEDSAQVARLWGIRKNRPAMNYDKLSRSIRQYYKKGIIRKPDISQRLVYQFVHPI
Method in brief: as §1

ETV7 = target: T5, ETV7 (Homo sapiens, UniProt Q9Y603 1-341)
T5 sequence: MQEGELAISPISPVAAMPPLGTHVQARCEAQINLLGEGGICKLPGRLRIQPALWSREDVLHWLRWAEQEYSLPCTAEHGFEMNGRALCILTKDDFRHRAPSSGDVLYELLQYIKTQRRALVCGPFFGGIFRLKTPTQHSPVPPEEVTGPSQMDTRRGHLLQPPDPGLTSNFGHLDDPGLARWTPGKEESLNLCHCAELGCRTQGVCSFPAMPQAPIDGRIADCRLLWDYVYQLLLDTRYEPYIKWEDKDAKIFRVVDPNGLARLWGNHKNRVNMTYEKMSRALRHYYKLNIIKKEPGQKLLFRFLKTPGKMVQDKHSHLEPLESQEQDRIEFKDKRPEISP
Method in brief: as §1

ELF5 = target: T6, ELF5 (Homo sapiens, UniProt Q9UKW6-2 1-255)
T6 sequence: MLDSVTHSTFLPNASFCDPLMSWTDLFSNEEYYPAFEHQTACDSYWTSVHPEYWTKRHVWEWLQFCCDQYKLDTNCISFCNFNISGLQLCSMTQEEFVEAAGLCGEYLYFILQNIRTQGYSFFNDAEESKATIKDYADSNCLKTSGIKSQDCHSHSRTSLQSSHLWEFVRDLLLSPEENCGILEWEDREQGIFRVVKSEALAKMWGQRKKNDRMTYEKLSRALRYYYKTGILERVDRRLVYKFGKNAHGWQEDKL
Method in brief: as §1

ETV3 = target: T7, ETV3 (Homo sapiens, UniProt P41162-2 1-143)
T7 sequence: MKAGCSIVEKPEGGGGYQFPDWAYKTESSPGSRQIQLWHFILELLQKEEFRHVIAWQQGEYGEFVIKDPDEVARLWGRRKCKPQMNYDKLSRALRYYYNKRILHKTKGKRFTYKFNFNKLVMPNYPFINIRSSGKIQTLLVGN
Method in brief: as §1

ETV6 = ETV6 (Homo sapiens, UniProt P41212 1-452)
Method in brief: as §1

Sequence of ETV6 (P41212 whole entry): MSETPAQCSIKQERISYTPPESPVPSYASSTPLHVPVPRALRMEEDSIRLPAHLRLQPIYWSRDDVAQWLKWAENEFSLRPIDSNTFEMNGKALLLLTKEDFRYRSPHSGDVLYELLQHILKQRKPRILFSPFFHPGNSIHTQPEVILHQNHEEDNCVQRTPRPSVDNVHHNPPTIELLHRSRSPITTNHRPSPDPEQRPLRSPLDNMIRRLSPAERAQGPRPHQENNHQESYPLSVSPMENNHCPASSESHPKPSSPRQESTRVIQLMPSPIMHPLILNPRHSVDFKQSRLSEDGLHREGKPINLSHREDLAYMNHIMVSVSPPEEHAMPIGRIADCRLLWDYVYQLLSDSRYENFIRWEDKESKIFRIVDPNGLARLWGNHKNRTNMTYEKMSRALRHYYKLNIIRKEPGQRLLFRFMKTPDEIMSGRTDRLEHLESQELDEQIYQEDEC

| Sequence | binding signal (ERF) | binding signal (ETV3L) | binding signal (ETS2) | binding signal (SPDEF) | binding signal (ETV7) | binding signal (ELF5) | binding signal (ETV3) | binding signal (ETV6) |
| --- | --- | --- | --- | --- | --- | --- | --- | --- |
| TGCTGA | 1.03 fold enrichment (6-mer frequency, TF over GST control) | 1.05 fold enrichment (6-mer frequency, TF over GST control) | 1.11 fold enrichment (6-mer frequency, TF over GST control) | 1.11 fold enrichment (6-mer frequency, TF over GST control) | 1.07 fold enrichment (6-mer frequency, TF over GST control) | 1 fold enrichment (6-mer frequency, TF over GST control) | 1.12 fold enrichment (6-mer frequency, TF over GST control) | 1.01 fold enrichment (6-mer frequency, TF over GST control) |
| TAGGGT | 1.15 fold enrichment (6-mer frequency, TF over GST control) | 1.03 fold enrichment (6-mer frequency, TF over GST control) | 1.02 fold enrichment (6-mer frequency, TF over GST control) | 1.12 fold enrichment (6-mer frequency, TF over GST control) | 1.11 fold enrichment (6-mer frequency, TF over GST control) | 1.06 fold enrichment (6-mer frequency, TF over GST control) |  | 1.04 fold enrichment (6-mer frequency, TF over GST control) |
| CTAGTA | 1.17 fold enrichment (6-mer frequency, TF over GST control) | 1.08 fold enrichment (6-mer frequency, TF over GST control) | 1.18 fold enrichment (6-mer frequency, TF over GST control) | 1.11 fold enrichment (6-mer frequency, TF over GST control) | 1.11 fold enrichment (6-mer frequency, TF over GST control) | 1.08 fold enrichment (6-mer frequency, TF over GST control) | 1.13 fold enrichment (6-mer frequency, TF over GST control) | 1.12 fold enrichment (6-mer frequency, TF over GST control) |
| TCGAAT | 1.13 fold enrichment (6-mer frequency, TF over GST control) | 1.09 fold enrichment (6-mer frequency, TF over GST control) | 1.06 fold enrichment (6-mer frequency, TF over GST control) | 1.09 fold enrichment (6-mer frequency, TF over GST control) | 1.23 fold enrichment (6-mer frequency, TF over GST control) | 1.02 fold enrichment (6-mer frequency, TF over GST control) |  | 1.13 fold enrichment (6-mer frequency, TF over GST control) |
| AAGCGC | 1.1 fold enrichment (6-mer frequency, TF over GST control) | 1.13 fold enrichment (6-mer frequency, TF over GST control) | 1.22 fold enrichment (6-mer frequency, TF over GST control) | 1.03 fold enrichment (6-mer frequency, TF over GST control) | 1.11 fold enrichment (6-mer frequency, TF over GST control) | 1.13 fold enrichment (6-mer frequency, TF over GST control) | 1.29 fold enrichment (6-mer frequency, TF over GST control) | 1.15 fold enrichment (6-mer frequency, TF over GST control) |
| ACACGA | 1.15 fold enrichment (6-mer frequency, TF over GST control) | 1.04 fold enrichment (6-mer frequency, TF over GST control) | 1.08 fold enrichment (6-mer frequency, TF over GST control) | 1.03 fold enrichment (6-mer frequency, TF over GST control) | 1.11 fold enrichment (6-mer frequency, TF over GST control) | 1.03 fold enrichment (6-mer frequency, TF over GST control) |  | 1.06 fold enrichment (6-mer frequency, TF over GST control) |
| CCACCC | 1.24 fold enrichment (6-mer frequency, TF over GST control) | 1.37 fold enrichment (6-mer frequency, TF over GST control) | 1.18 fold enrichment (6-mer frequency, TF over GST control) | 1.22 fold enrichment (6-mer frequency, TF over GST control) | 1.09 fold enrichment (6-mer frequency, TF over GST control) | 1.21 fold enrichment (6-mer frequency, TF over GST control) | 1.28 fold enrichment (6-mer frequency, TF over GST control) | 1.24 fold enrichment (6-mer frequency, TF over GST control) |
| ACTGAA | 1.13 fold enrichment (6-mer frequency, TF over GST control) | 1.1 fold enrichment (6-mer frequency, TF over GST control) | 1.23 fold enrichment (6-mer frequency, TF over GST control) | 1.21 fold enrichment (6-mer frequency, TF over GST control) | 1.06 fold enrichment (6-mer frequency, TF over GST control) | 1.11 fold enrichment (6-mer frequency, TF over GST control) | 1.21 fold enrichment (6-mer frequency, TF over GST control) | 1.17 fold enrichment (6-mer frequency, TF over GST control) |
| CAAATC | 1.12 fold enrichment (6-mer frequency, TF over GST control) | 1.1 fold enrichment (6-mer frequency, TF over GST control) | 1.09 fold enrichment (6-mer frequency, TF over GST control) | 1.26 fold enrichment (6-mer frequency, TF over GST control) | 1.13 fold enrichment (6-mer frequency, TF over GST control) | 1.08 fold enrichment (6-mer frequency, TF over GST control) |  | 1.05 fold enrichment (6-mer frequency, TF over GST control) |
| GTTCCG | 1.74 fold enrichment (6-mer frequency, TF over GST control) | 1.93 fold enrichment (6-mer frequency, TF over GST control) | 1.98 fold enrichment (6-mer frequency, TF over GST control) | 2.25 fold enrichment (6-mer frequency, TF over GST control) | 1.67 fold enrichment (6-mer frequency, TF over GST control) | 2.5 fold enrichment (6-mer frequency, TF over GST control) | 2.17 fold enrichment (6-mer frequency, TF over GST control) | 1.9 fold enrichment (6-mer frequency, TF over GST control) |
| ACCTAT | 1.26 fold enrichment (6-mer frequency, TF over GST control) | 1.16 fold enrichment (6-mer frequency, TF over GST control) | 1.2 fold enrichment (6-mer frequency, TF over GST control) | 1.25 fold enrichment (6-mer frequency, TF over GST control) | 1.25 fold enrichment (6-mer frequency, TF over GST control) | 1.11 fold enrichment (6-mer frequency, TF over GST control) | 1.17 fold enrichment (6-mer frequency, TF over GST control) | 1.16 fold enrichment (6-mer frequency, TF over GST control) |
| GCAAAT | 1.11 fold enrichment (6-mer frequency, TF over GST control) | 1.05 fold enrichment (6-mer frequency, TF over GST control) | 1.01 fold enrichment (6-mer frequency, TF over GST control) | 1.11 fold enrichment (6-mer frequency, TF over GST control) | 1.04 fold enrichment (6-mer frequency, TF over GST control) | 1.01 fold enrichment (6-mer frequency, TF over GST control) |  | 1 fold enrichment (6-mer frequency, TF over GST control) |
| TATCCC | 1.52 fold enrichment (6-mer frequency, TF over GST control) | 1.52 fold enrichment (6-mer frequency, TF over GST control) | 1.47 fold enrichment (6-mer frequency, TF over GST control) | 1.72 fold enrichment (6-mer frequency, TF over GST control) | 1.53 fold enrichment (6-mer frequency, TF over GST control) | 2.05 fold enrichment (6-mer frequency, TF over GST control) | 1.62 fold enrichment (6-mer frequency, TF over GST control) | 1.51 fold enrichment (6-mer frequency, TF over GST control) |
| GAAAAG | 1 fold enrichment (6-mer frequency, TF over GST control) | 1.09 fold enrichment (6-mer frequency, TF over GST control) | 1.05 fold enrichment (6-mer frequency, TF over GST control) | 1.01 fold enrichment (6-mer frequency, TF over GST control) | 1.13 fold enrichment (6-mer frequency, TF over GST control) | 1.12 fold enrichment (6-mer frequency, TF over GST control) |  | 1.18 fold enrichment (6-mer frequency, TF over GST control) |
| CAACCT | 1.26 fold enrichment (6-mer frequency, TF over GST control) | 1.13 fold enrichment (6-mer frequency, TF over GST control) | 1.2 fold enrichment (6-mer frequency, TF over GST control) | 1.19 fold enrichment (6-mer frequency, TF over GST control) | 1.09 fold enrichment (6-mer frequency, TF over GST control) | 1.2 fold enrichment (6-mer frequency, TF over GST control) | 1.1 fold enrichment (6-mer frequency, TF over GST control) | 1.18 fold enrichment (6-mer frequency, TF over GST control) |
